# Measured values taken from PubChem BioAssay (NCATS).
# Where “and” joins values, the source holds several entries; their conditions need not be identical. Equal entries are not always repeated. Results filed as inconclusive are left out. Calls of active or inactive are those of the source. The call rests on the fitted dose curve; in most records, active means well fitted curve in the direction sought with a large enough effect; inconclusive means small, poorly fitted or top-dose-only effect, or another doubt; inactive means no such curve, though single readings can be large or run the other way.
# Molecular target: T1, Hexokinase-4 (Homo sapiens) + Glucokinase regulatory protein (Homo sapiens) (UniProt P35557+Q14397)
# Experiment: qHTS assay for inhibitors of recombinant human GCK-GKRP interaction: Diaphorase-coupled assay (AID 743205)
# Conditions: G6PDH/diaphorase resorufin fluorescence; series mostly up to 57.5 µM; activity change, positive = activation: at the top concentration
# Method in brief: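 Inhibitors of the GCK–GKRP complex relieve GKRP suppression of GCK, detected through a G6PDH–diaphorase cascade reducing resazurin. Human GST-GCK and FLAG-GKRP are used at 10 nM with 5 mM glucose and 0.4 mM ATP.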
# T1 sequence (P35557 whole entry, looked up): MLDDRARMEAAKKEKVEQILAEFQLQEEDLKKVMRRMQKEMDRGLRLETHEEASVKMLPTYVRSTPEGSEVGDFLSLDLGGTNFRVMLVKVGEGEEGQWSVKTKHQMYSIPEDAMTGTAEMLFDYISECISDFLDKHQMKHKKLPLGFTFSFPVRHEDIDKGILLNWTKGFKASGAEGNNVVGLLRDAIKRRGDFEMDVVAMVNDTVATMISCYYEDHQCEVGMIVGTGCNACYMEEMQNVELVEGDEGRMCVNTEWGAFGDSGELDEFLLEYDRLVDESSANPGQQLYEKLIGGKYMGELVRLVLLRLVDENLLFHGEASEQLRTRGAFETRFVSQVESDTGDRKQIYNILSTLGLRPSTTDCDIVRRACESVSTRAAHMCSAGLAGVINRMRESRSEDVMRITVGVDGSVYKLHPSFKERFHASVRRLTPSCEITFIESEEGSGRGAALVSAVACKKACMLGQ
# T1 sequence (Q14397 whole entry, looked up): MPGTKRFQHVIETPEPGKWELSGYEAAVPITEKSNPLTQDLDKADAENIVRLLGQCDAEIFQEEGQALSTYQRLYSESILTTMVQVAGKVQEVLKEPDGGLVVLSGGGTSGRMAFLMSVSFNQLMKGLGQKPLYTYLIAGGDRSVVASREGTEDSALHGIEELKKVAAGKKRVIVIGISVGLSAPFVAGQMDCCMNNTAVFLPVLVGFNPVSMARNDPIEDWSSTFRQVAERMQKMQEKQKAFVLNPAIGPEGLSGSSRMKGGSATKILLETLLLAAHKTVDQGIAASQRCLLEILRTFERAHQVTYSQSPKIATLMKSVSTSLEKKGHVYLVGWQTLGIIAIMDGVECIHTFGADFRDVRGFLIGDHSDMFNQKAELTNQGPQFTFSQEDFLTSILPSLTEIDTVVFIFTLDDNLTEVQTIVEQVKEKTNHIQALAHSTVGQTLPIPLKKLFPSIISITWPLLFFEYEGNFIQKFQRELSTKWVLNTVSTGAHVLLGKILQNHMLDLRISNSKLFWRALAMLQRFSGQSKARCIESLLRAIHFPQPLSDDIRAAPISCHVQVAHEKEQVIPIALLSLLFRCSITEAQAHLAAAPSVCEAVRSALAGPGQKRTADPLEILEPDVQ
row,Compound,"activity change, positive = activation"
1,CCN(CC)CCNC(=O)c1ccc(NS(C)(=O)=O)cc1,-0.089% (inactive)
2,C[N+](C)(C)CCO,-4.58% (inactive)
3,Nc1ncnc2n[nH]c(Nc3ccc(F)cc3)c12,-1.29% (inactive)
4,COC(=O)C1=CO[C@@H](O)[C@@H]2C(CO)=CC[C@H]12,-1.08% (inactive)
5,Cn1cnc2c(NCc3ccccc3)nc(NCCO)nc21,-3.24% (inactive)

# Molecular target: T1, Hexokinase-4 (Homo sapiens) + Glucokinase regulatory protein (Homo sapiens)
# Experiment: qHTS assay for inhibitors of recombinant human GCK-GKRP interaction: ADP-Glo assay (AID 743206);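 further: plate controls were DMSO plus enzyme for no effect and no enzyme for full effect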
# Conditions: ADP-Glo luminescence, 60 min, 0% = vehicle-only wells with enzyme present; series mostly up to 76.9 µM; activity, positive = activation: at the top concentration
# Method in brief: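 Pin-transferred compounds meet a 15 nM GST-GCK/15 nM FLAG-GKRP/2 uM S6P mix (dispense concentrations). ATP is then added to 0.4 mM final with 5 mM glucose, and the reaction runs 60 min at room temperature. ADP is quantified luminescently.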
row,Compound,"activity, positive = activation"
1,CCN(CC)CCNC(=O)c1ccc(NS(C)(=O)=O)cc1,2.34% (inactive)
2,C[N+](C)(C)CCO,3.03% (inactive)
3,Nc1ncnc2n[nH]c(Nc3ccc(F)cc3)c12,-0.317% (inactive)
4,COC(=O)C1=CO[C@@H](O)[C@@H]2C(CO)=CC[C@H]12,3.6% (inactive)
5,Cn1cnc2c(NCc3ccccc3)nc(NCCO)nc21,2.34% (inactive)

# Molecular target: T1, Hexokinase-4 (Homo sapiens) + Glucokinase regulatory protein (Homo sapiens)
# Experiment: qHTS assay for inhibitors of recombinant human GCK-GKRP interaction: HTRF assay (AID 743207);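 further: 0% = DMSO with GCK present and -100% = DMSO wells lacking GCK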
# Conditions: recombinant GCK-GKRP HTRF binding, 60 min, with sorbitol-6-phosphate; series mostly up to 57.5 µM; activity change, negative = inhibition: at the top concentration
# Method in brief: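 Steps: dispense GCK–GKRP complex (5 nM each, GST- and FLAG-tagged) with 2 uM S6P; pin in compounds; add XL665/Eu-cryptate-labelled antibodies; incubate 60 min at room temperature; read time-resolved FRET at 665 and 615 nm.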
row,Compound,"activity change, negative = inhibition"
1,CCN(CC)CCNC(=O)c1ccc(NS(C)(=O)=O)cc1,2.45% (inactive)
2,C[N+](C)(C)CCO,1.02% (inactive)
3,Nc1ncnc2n[nH]c(Nc3ccc(F)cc3)c12,11.3% (inactive)
4,COC(=O)C1=CO[C@@H](O)[C@@H]2C(CO)=CC[C@H]12,-0.399% (inactive)
5,Cn1cnc2c(NCc3ccccc3)nc(NCCO)nc21,-1.9% (inactive)

# Tested on: not listed separately
# Experiment: qHTS Assay for Identifying Gametocytocidal Compounds (AID 743244); further: potency means the concentration at half of the fitted maximal effect;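 on max response: on the % scale 0 is the no-effect control and ±100 the full control effect; actives lower the fluorescent signal which means gametocytes are killed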
# Conditions: P. falciparum 3D7 stage III-V gametocytes, alamarBlue, 72 h; max response: stronger effect = lower value
# Method in brief: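 P. falciparum 3D7 stage III–V gametocytes (20,000 cells/well) were exposed to compounds for 72 h at 37 °C, 5% CO2. AlamarBlue was then added for 24 h; decreased resorufin fluorescence (Ex 525/Em 598 nm) indicated loss of viability.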
Compound,Potency,max response
CCCCCCCCCCCCCCCC[N+](C)(C)Cc1ccccc1,7.08 µM (active),–
CC(COc1ccccc1)NN (centres undefined),–,-1.29% (inactive)
Cc1cc2nc3ccc(=[N+](C)C)cc-3sc2cc1N,6.31 µM (active),–
Cn1cc(S(C)=O)c(=O)c2ccc(F)cc21 (centres undefined),–,-4.53% (inactive)
O=C(O)Cc1ccc(OCCNC[C@H](O)c2ccccc2)cc1,–,-2.47% (inactive)
O=C(CO)[C@@H](O)[C@H](O)[C@@H](O)CO,–,-0.255% (inactive)
CC(=O)[C@H]1CC[C@H]2[C@@H]3C=CC4=CC(=O)CC[C@@]4(C)[C@@H]3CC[C@]12C,–,-3.42% (inactive)
O=C(O)[C@@H](O)[C@H](O)[C@H](O)[C@@H](O)C(=O)O,–,9.57% (inactive)
N=C(N)c1ccc(OCCCOc2ccc(C(=N)N)cc2)cc1,4.47 µM (active),–
Cc1nc([N+](=O)[O-])cn1-c1ccc([N+](=O)[O-])cc1,–,9.29% (inactive)
O=C(O)[C@H](O)[C@@H](O)[C@H](O[C@@H]1O[C@H](CO)[C@H](O)[C@H](O)[C@H]1O)[C@H](O)CO,–,-7.07% (inactive)
CCN(CC)CCNC(=O)c1ccc(NS(C)(=O)=O)cc1,–,-10.8% (inactive)
CO/N=C(/C(=O)N[C@@H]1C(=O)N2C(C(=O)[O-])=C(C[n+]3ccn4ncccc43)CS[C@H]12)c1nsc(N)n1,–,-9.85% (inactive) and -19.4% (inactive)
COc1c(C)c2c(c(O)c1C/C=C(\C)CCC(=O)OCCN1CCOCC1)C(=O)OC2,–,2.71% (inactive)
C[N+](C)(C)CCO,–,1.6% (inactive) and 15% (inactive)
O=C(O)CNC(=O)CNC(=O)CNC(=O)CSC(=O)c1ccccc1,–,0.93% (inactive)
O=C(O)Cc1ccccc1Oc1ccc(Cl)cc1Cl,–,10.5% (inactive)
CCN1CCN(c2cc(-c3ccc(F)cc3)c3c(n2)CCCCCC3)CC1,–,9.24% (inactive)
CC1(C)O[C@@H]2C[C@H]3[C@@H]4CCC5=CC(=O)C=C[C@]5(C)[C@@]4(F)[C@@H](O)C[C@]3(C)[C@]2(C(=O)CO)O1,–,-0.0995% (inactive)
CO[C@@H]1[C@@H](OC)[C@H](C)[C@@](O)(CC(=O)O)O[C@H]1[C@H](C)[C@H]1O[C@@]2(CC[C@@](C)([C@H]3CC[C@@](C)([C@@H]4O[C@@H]([C@H]5O[C@](C)(O)[C@H](C)C[C@@H]5C)C[C@@H]4OC4C[C@H](OC)[C@@H](OC)[C@H](C)O4)O3)O2)C[C@H](O)[C@H]1C (some centres undefined),0.0935 µM (active),–

Compound,Potency,max response
CO[C@@]1(NC(=O)CSC[C@@H](N)C(=O)O)C(=O)N2C(C(=O)O)=C(CSc3nnnn3C)CS[C@@H]21,–,3.25% (inactive)
CCN1C(=O)c2ccccc2C1Nc1ccc(OCCN2CCCCC2)cc1 (centres undefined),–,-8.48% (inactive)
Nc1ncnc2n[nH]c(Nc3ccc(F)cc3)c12,–,6.51% (inactive)
C[C@H]1C[C@@H]2[C@H]([C@@H](O)C[C@@]3(C)[C@H]2CC[C@]3(O)C(=O)CO)[C@@]2(C)C=CC(=O)C=C12,–,-12.4% (inactive)
CC1(C)S[C@@H]2[C@H](NC(=O)C(c3ccccc3)S(=O)(=O)O)C(=O)N2[C@H]1C(=O)O (some centres undefined),–,-17.7% (inactive)
O=[N+]([O-])c1nccn1CO[C@@H](CO)[C@H](O)CO,–,-9.19% (inactive)
O=C(O)c1[nH]n(-c2ccc(S(=O)(=O)O)cc2)c(=O)c1N=Nc1ccc(S(=O)(=O)O)cc1,–,-0.65% (inactive)
Cc1ccccc1C(=O)N1CC/C(=N\OS(=O)(=O)O)c2ccc(Cl)cc21,–,0.506% (inactive)
CO/N=C(/C(=O)N[C@@H]1C(=O)N2C(C(=O)OCOC(=O)C(C)(C)C)=C(C)CS[C@H]12)c1csc(N)n1,–,-0.603% (inactive)
CC(C)C[C@H](NC(=O)CNC(=O)[C@H](Cc1ccc(O)cc1)NC(=O)[C@H](CO)NC(=O)[C@H](Cc1c[nH]c2ccccc12)NC(=O)[C@H](Cc1cnc[nH]1)NC(=O)[C@@H]1CCC(=O)N1)C(=O)N[C@@H](CCCN=C(N)N)C(=O)N1CCC[C@H]1C(=O)NCC(N)=O (stereo in doubt),–,-1.4% (inactive)
COC(=O)C1=CO[C@@H](O)[C@@H]2C(CO)=CC[C@H]12,–,18% (inactive)
Nc1nnnn1-c1ccccc1,–,2.05% (inactive)
OC[C@]1(O)OC[C@@H](O)[C@H](O)[C@@H]1O,–,13.1% (inactive)
CSCC[C@H](NC(=O)[C@H](Cc1c[nH]c2ccccc12)NC(=O)CCNC(=O)OC(C)(C)C)C(=O)N[C@@H](CC(=O)O)C(=O)N[C@@H](Cc1ccccc1)C(N)=O,–,-18.5% (inactive)
CCOC(=O)c1ccc(NC(=O)CN2CCCCC2)cc1,–,11.1% (inactive)
Cn1cnc2c(NCc3ccccc3)nc(NCCO)nc21,–,11.6% (inactive)
CCOC(=O)NNc1nncc2ccccc12,–,-13.4% (inactive)
O=C1CC2(CCCC2)CC(=O)N1CCNCC1COc2ccccc2O1 (centres undefined),–,2.39% (inactive)
Nc1c[n+](N2CCOCC2)no1,–,2.15% (inactive)
